Here are results for 31 compounds from PubChem BioAssay (NCATS).

Values joined by “and” are separate entries in the source; they are usually repeats but may differ in a detail not shown here. Equal values may be shown once. Inconclusive results are not listed. Active and inactive are the calls of the source. Calls follow the shape of the dose curve; as a rule, active = well fitted curve in the direction sought with a large enough effect; inconclusive = small, poorly fitted or top-dose-only effect, or another doubt; inactive = no such curve, though single readings can be large or run the other way.
% is scaled to controls: 0 for no effect and ±100 for the full control effect; potency is read from the fitted curve at half-maximal effect.

The nature of the experiment: qHTS Assay for Identifying Gametocytocidal Compounds (AID 743244).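 As to max response: actives lower the fluorescent signal which means gametocytes are killed.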 The conditions noted are these: P. falciparum 3D7 stage III-V gametocytes, alamarBlue, 72 h; max response: hits give low values. The essentials:
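Stage III-V P. falciparum 3D7 gametocytes, 20,000 per well, were exposed to compounds for 72 h at 37C, 5% CO2. AlamarBlue was then added for 24 h and viability was read as fluorescence at Ex 525/Em 598 nm.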
(In qHTS, concentration-response curves come from the screen itself.)
`O=[N+]([O-])/N=C1\NCCN1Cc1ccc(Cl)nc1`: the max response was 3.56% (inactive) and 4.82% (inactive).
In the case of `CCO/N=C(\CC)C1=C(O)CC(c2c(C)cc(C)cc2C)CC1=O` (stereo unspecified), the max response was 13.9% (inactive).
The same measure, in the same setting: with `CCCCCCCCCC(CC)c1ccc(S(=O)(=O)O)cc1` (stereo unspecified) the figure was -5.24% (inactive) and 45.2% (inactive); with `Nc1ccc(Cl)cc1N`, -15.5% (inactive).
Same read-out and setting: then `O=C(O)COc1nc(Cl)c(Cl)cc1Cl`, with 14.5% (inactive); and `CC(C)Oc1cccc(NC(=O)c2ccccc2C(F)(F)F)c1`, with 15.7% (inactive).
On to `CC(C)NCC(O)c1ccc([N+](=O)[O-])cc1` (stereo unspecified), for which the max response was -16.1% (inactive).
Same read-out and setting: with `O=C(O)CCCOc1ccc(Cl)cc1Cl` the figure was 19% (inactive); with `O=[N+]([O-])c1cc([N+](=O)[O-])c2ccccc2c1`, -17.3% (inactive); with `O=S(=O)(O)C(F)(F)C(F)(F)C(F)(F)C(F)(F)C(F)(F)C(F)(F)C(F)(F)C(F)(F)F`, -9.5% (inactive).
Regarding `CC1(C)CC/C(=C/c2ccc(Cl)cc2)C1(O)Cn1cncn1` (stereo unspecified), the max response is -5.52% (inactive).
Still for that read-out and setting: then `CO/C=C(/C(=O)OC)c1ccccc1Oc1cc(Oc2ccccc2C#N)ncn1`, with 18.4% (inactive).
For `O=[N+]([O-])c1ccc([As](=O)(O)O)cc1`, the Potency was 10 µM (active).
With `COC(C)(C)CCCC(C)C/C=C/C(C)=C/C(=O)OC(C)C` (stereo unspecified), the max response was -9.95% (inactive).
For the compound `CS(=O)(=O)c1ccc(C(=O)C2C(=O)CCCC2=O)c([N+](=O)[O-])c1`, the max response is -23.2% (inactive).
Take `C[N+](C)(C)CC(=O)O`: the max response was -4.91% (inactive).
Still for that read-out and setting: with `Nc1ccc(N=Nc2ccccc2)cc1` the figure was 11.9% (inactive); with `CC(C)(C)C(O)C(Oc1ccc(Cl)cc1)n1cncn1` (stereo unspecified), 12.8% (inactive); with `CCOP(=O)(NC(C)C)Oc1ccc(SC)c(C)c1` (stereo unspecified), 14.8% (inactive).
With `O=[N+]([O-])c1c(Cl)c(Cl)cc(Cl)c1Cl`, the max response was -14.2% (inactive).
The same measure, in the same setting: then `O=S(=O)(c1ccc(Cl)cc1)c1ccc(Cl)cc1`, with -16% (inactive).
The same measure, in the same setting: with `Oc1ccc2c3c1O[C@H]1[C@@H](O)C=C[C@H]4[C@@H](C2)NCC[C@@]341` the figure was 4.91% (inactive); with `OCCCBr`, 31% (inactive).
Same read-out and setting: then `C=CCC1=C(C)C(OC(=O)C2C(C=C(C)C)C2(C)C)CC1=O` (stereo unspecified), with -9.3% (inactive); and `Nc1ccc([N+](=O)[O-])cc1`, with -13.4% (inactive); and `Nc1ccc(Cl)cc1`, with 4.15% (inactive).
Consider `COc1ccc(C(c2ccc(OC)cc2)C(Cl)(Cl)Cl)cc1`, for which the max response is -11% (inactive).
On the same count and under the same terms, with `CCCCC(CC)COC(=O)c1ccccc1C(=O)OCC(CC)CCCC` (stereo unspecified) the figure was 10.4% (inactive); with `C=CC(=O)NCNC(=O)C=C`, 11% (inactive).
On the same count and under the same terms, then `O=C(Nc1ccccc1-c1ccc(Cl)cc1)c1cccnc1Cl`, with 10.9% (inactive); and `COc1nn(CSP(=S)(OC)OC)c(=O)s1`, with 14.2% (inactive).
